In ChEMBL document CHEMBL3988442, “University of Dundee, Small-Polar-MMV Screening Library” (2021):
Screen size: about 48,000 compounds; about 13,000 (27%) showed an effect of 50% or more. Some of the results follow.

test system: Wolbachia pipientis; assay: Anti-Wolbachia Cell-Based Screen; type: functional; set-up: scale not given: in the data most compounds retested in dose-response had high values; settings: 5 µM

Row | Compound | Percent Effect [%]
1 | COC(=O)N1CCC(NC(=O)N2CCCC2c2ccsc2)CC1 (stereo not given) | 22.17
2 | CSc1cc2c(cc1NC(=O)NCc1ccco1)OCCO2 | -2.93
3 | CCCn1nccc1-c1nccnc1CC1CCN(C(C)=O)CC1 | 113
4 | Cc1csc(CCNc2ccc(C#N)cc2F)n1 | -5.881
5 | Cc1nccn1C1CCCN(C(=O)c2cccc(-n3cccc3)c2)C1 (stereo not given) | 98.3
6 | Cc1n[nH]c(C)c1C1CCCN1C(=O)NCCSC(C)(C)C (stereo not given) | -9.308
7 | COc1ccc(Cl)cc1CS(=O)(=O)Cc1noc(C)n1 | 18.18
8 | CSCc1cccc(S(=O)(=O)N2CCSCC2)c1 | 9.116
9 | Cc1cnc(CN2CCCC(c3cc(C(F)(F)F)[nH]n3)C2)cn1 (stereo not given) | -5.55
10 | Cn1c2ncccc2c(=O)n1CC(=O)NCCC1=CCCCC1 | 106.1
11 | CSC(CNS(N)(=O)=O)c1cccc(Cl)c1 (stereo not given) | -15.56
12 | O=C(O)C(F)(F)F.O=C1CC[C@H]2[C@H](CCN2c2ncccn2)N1c1ccccc1 | 99.41
13 | COc1ccc(-n2ccc(C(=O)NCCN3CCC(C)CC3)n2)cc1 | 99.65
14 | CC(=O)C(C)CC(=O)N(Cc1cccc(C)c1)C(C)C (stereo not given) | -23.01
15 | CCc1c(C)nn(CCNC(=O)c2cc(C3CC3)n[nH]2)c1C | 1.187
16 | Cc1cc(C(F)(F)F)nn1C(C)C(=O)Nc1ccncc1 (stereo not given) | 11.57
17 | CN(C)C(=O)COCc1cncc2c1CCN(Cc1ccccc1)C2.O=C(O)C(F)(F)F.O=C(O)C(F)(F)F | -0.7445
18 | COCC(=O)N1CCOCC2(CCN(Cc3cccs3)C2)C1.O=C(O)C(F)(F)F (stereo not given) | 92.34
19 | CCn1ncnc1C1CC(=O)NCc2nc(N)sc21 (stereo not given) | 74.2
20 | O=S(=O)(CCNCc1cccc2c1OCCO2)N1CCOCC1 | -15.52
21 | COCCNC(=O)N1CCOCC1c1c(C)nn(C)c1C (stereo not given) | -9.833
22 | CCOCC1CN(C(=O)Cc2cccs2)Cc2ccnn2C1 (stereo not given) | -16.86
23 | CCCN(Cc1nccn1C)C(=O)c1cc(C)nc(C)n1 | -2.808
24 | O=C(c1cccc2cccnc12)N1CCCN(c2cccnn2)CC1 | 11.56
25 | CCCN(Cc1cccnc1)C(=O)C1CCCN(C)C1 (stereo not given) | -0.4884

Row | Compound | Percent Effect [%]
26 | CN(CC(N)=O)C(=O)c1cn(-c2ccc(Br)cc2)cn1 | 8.695
27 | CCOCC1CN(C(=O)C2CCOCC2)Cc2cnn(C)c21 (stereo not given) | 76.58
28 | Cc1cc(C(=O)N2CCCC(c3noc(C)n3)C2)[nH]n1 (stereo not given) | -10.2
29 | CNC(=O)c1cccc(CNC(C)c2ccc(F)cc2N(C)C)c1 (stereo not given) | 2.761
30 | Cc1cnn(CC2CN(CCS(C)(=O)=O)CCO2)c1 (stereo not given) | -18.36
31 | Cc1nc2cc(C3CCN(C(=O)c4ccccn4)CC3)nn2c(O)c1C | 104
32 | CNc1nc(C)cc(NCc2cc(C)cc3c(C)c(C)[nH]c23)n1 | -6.475
33 | CCN1CCC(CC(=O)NCCc2nc(C)c(Cl)s2)CC1 | -2.005
34 | Cc1cnn(CCC(=O)N2CCC(Nc3cccnn3)CC2)c1 | 5.382
35 | O=C(c1cnc(-c2ccco2)s1)N1CCCCC1Cn1cccn1 (stereo not given) | 80.46
36 | CCC(CC)C(=O)N1CCN(Cc2cc(-c3ccncc3)nn2C)CC1 | 102.3
37 | CS(=O)(=O)N1C[C@H]2CCCN(Cc3nccs3)[C@H]2C1.O=C(O)C(F)(F)F | 1.749
38 | CN(C)S(=O)(=O)N1CCN(c2nccc(C(F)(F)F)n2)CC1 | -20.82
39 | Cc1cccc(OCCNC(=O)C(C)S(=O)(=O)C2CCCC2)c1 (stereo not given) | -6.282
40 | CN(C)CCN(C)C[C@@H]1CN(Cc2cccc(O)c2)C[C@@H]1CO | -1.662
41 | CNC(=O)C1CN(C(=O)COc2ccccc2)Cc2cn(C)nc21 (stereo not given) | 122.8
42 | CS(=O)(=O)NCCCNCc1cc(F)ccc1Br | 85.45
43 | COCCN1CCC2(CC1)CC(c1cccnc1)CO2.O=C(O)C(F)(F)F (stereo not given) | 117.3
44 | COC(=O)C(NC(=O)c1ccco1)c1cc(F)ccc1F (stereo not given) | -3.431
45 | CN(Cc1nnc(C2CC2)n1C)C1CCN(CCS(C)(=O)=O)C1 (stereo not given) | -20.16
46 | CC(=O)NCC(=O)N1CCC(C2CCN(Cc3ccc(Cl)cc3)C2)CC1 (stereo not given) | -7.699
47 | CC(=O)N[C@@H]1CN(C(=O)c2cc3ccccc3[nH]2)C[C@H]1c1ccc(C)o1 | 5.04
48 | O=C(c1c[nH]nn1)N1CCN(C(c2ccccc2)C(F)(F)F)CC1 (stereo not given) | 0.659
49 | CC(C)CN1Cc2c(C(=O)NC3CC3)ncn2-c2ccccc2S1(=O)=O | 24.74
50 | CC(=O)NC1CCCN(C(=O)Nc2cnc3c(cnn3C(C)C)c2)C1 (stereo not given) | -1.693

Row | Compound | Percent Effect [%]
51 | COC(=O)c1cccc(S(=O)(=O)Nc2ccc(F)c(C(N)=O)c2)c1 | -1.482
52 | Cl.O=C(C1CCCC1)N1C[C@@H](c2ccsc2)[C@@H]2CN(C3CCCC3)CC[C@@H]21 | 194.4
53 | Cl.c1cc(CNCc2cccc3c2OCCCO3)cc(Cn2cncn2)c1 | 92.05
54 | Cc1csc(CCNC(=O)C2CCCN(C3CCOCC3)C2)n1 (stereo not given) | -10.65
55 | CN(C)Cc1ccc(C2CCCCN2C(=O)c2cc(=O)[nH]c(=O)[nH]2)cc1 (stereo not given) | -0.1381
56 | COc1cc(C)c(C(C)Nc2ncc(C(N)=O)cc2Cl)cc1OC (stereo not given) | -11.51
57 | CCc1ccc(CN2CCCC(CO)(CCOC)C2)cc1 (stereo not given) | -6.434
58 | COc1ccc(CN2CCCC2Cn2nc(C)nc2C)cc1F (stereo not given) | -0.5946
59 | Cc1nc2scc(C)n2c1CNc1ccc(C(=O)O)cc1 | 1.868
60 | CN(C)C(=O)c1cccc(C2CCN(c3ncccn3)CC2)n1 | 135.8
61 | CSc1c[nH]nc1NS(=O)(=O)c1cc(F)ccc1Cl | 16.47
62 | c1ccc(CN2CCCC(CNc3ncnc4c3CCNCC4)C2)cc1 (stereo not given) | 100.7
63 | CCC1(c2ccc(NS(=O)(=O)N(C)C)cc2)CCC(=O)NC1=O (stereo not given) | 138.3
64 | Cc1ncnc2c1CCN(C(=O)c1ccncc1)CC2.O=C(O)C(F)(F)F | -2.654
65 | Cc1cncc(C(=O)N(c2ccc(F)cn2)C2CCOCC2)c1 | -4.438
66 | CC/N=c1\nc(NCC)nc2n1C(O)(Nc1cc(Cl)ccc1Cl)CS2 (stereo not given) | 112.8
67 | CC(C)N1CCOC[C@H]1c1nc(-c2ccncc2)c[nH]1 | 8.176
68 | CCNC(=O)C1CCN(Cn2nc(-c3ccc(F)cc3)oc2=O)CC1 | 109.5
69 | CN(C)C(=O)CN1CCC2(CC1)COC2 | -28.68
70 | Cc1cc(CN(C)C(=O)C2CCS(=O)(=O)C2)no1 (stereo not given) | 3.983
71 | NC(=O)C1CCCN1Cc1nccn1CC(F)(F)F (stereo not given) | -2.704
72 | Cc1nnc([C@@H]2C[C@H]3CN(C(=O)C4CC4)C[C@H]3O2)[nH]1 | -12.1
73 | Cc1nn(C)c(N2CCOCC2)c1CNC1CCc2ccccc2C1 (stereo not given) | -5.455
74 | CCOc1ncccc1CNC(=O)NC1CCOc2ccccc21 (stereo not given) | 109.6
75 | CC(C)N1CCC2(CC1)CC(CC(N)=O)c1ccc(F)cc12.O=C(O)C(F)(F)F (stereo not given) | 14.5

Row | Compound | Percent Effect [%]
76 | Cc1ccc(CN2CCc3ncnc(-c4ccoc4)c3CC2)o1.O=C(O)C(F)(F)F | 105.9
77 | O=C(O)CCNC(=O)C1(c2cccc(Br)c2)CCOCC1 | -13.76
78 | c1cc2n(n1)CC(CNCc1ccc(OCC3CC3)nc1)CN2 (stereo not given) | 1.128
79 | CC(C)c1cc(C(=O)N2CCOC3(CCNCC3)C2)no1.O=C(O)C(F)(F)F | -1.615
80 | CN(C(=O)c1ccc(Cl)c(S(C)(=O)=O)c1)c1ccccc1 | -9.214
81 | O=C(c1cc(Cl)ccc1F)N1CCCC1Cn1cccn1 (stereo not given) | 101.1
82 | CCc1noc(CS(=O)(=O)Cc2ccccc2Cl)n1 | -7.562
83 | Cn1cccc1C(=O)Nc1cc(F)ccc1OCC1CCCO1 (stereo not given) | -3.687
84 | COC[C@@]12CC[C@@H](N3CCOCC3)C[C@H]1CCN(c1ncccc1F)C2 | -2.051
85 | COc1ccc(CC(=O)N2CCCC(c3nncn3C)C2)cc1 (stereo not given) | -3.253
86 | O=C(C1CC=CC1)N1CC[C@@H]2O[C@H](COCC3CCOCC3)CC[C@@H]21 | 2.259
87 | CN(C(=O)C(c1c(F)cccc1Cl)N(C)C)c1nccs1 (stereo not given) | 2.736
88 | CCC(=O)NCC(CC)Oc1cccc(F)c1 (stereo not given) | -9.029
89 | Cc1n[nH]c(C2CN(Cc3ncc(C(C)C)o3)CCO2)n1 (stereo not given) | 3.962
90 | OCCn1cc(CN2CCN(CCOc3ccccc3F)CC2)cn1 | 2.742
91 | CCc1ccc(C(=O)NC2CCCN(c3ccn(C)n3)C2=O)o1 (stereo not given) | -13.64
92 | CN(C)C(=O)N1Cc2ccccc2C2(CCNCC2)C1.Cl | -11
93 | CCNc1ncc(C(=O)N(C)Cc2nc3cc(Cl)ccc3[nH]2)cn1 | 4.323
94 | Cc1cc(N(Cc2ccccc2F)C2CC2)n2nc(C(F)(F)F)nc2n1 | 37.88
95 | O=C(c1ccc2c(c1)OCO2)N1CCN(c2cnccn2)CC1 | -2.532
96 | CC(C)c1nccn1CCCNC(=O)c1ccc(-c2cccnc2)nc1 | 8.791
97 | O=C(c1cc(CC2(NC3CCCCC3)COC2)no1)N1CCCCC1 | 6.649
98 | Cl.c1cnc2c(c1)cc([C@H]1CCCO1)n2CCN1CCOCC1 | -5.726
99 | O[C@@H]1CN(c2nc3ccccc3o2)CC[C@H]1c1ccc2c(c1)OCO2 | 107.9
100 | O=C(c1cnc(-c2cccs2)s1)N1CCCC(n2ccnc2)C1 (stereo not given) | 98.86
